# Experimental data taken from the supplement of paper PMC8728848.
# The entries come from a sample that favours the strongest signals as a whole.
# B1: TIM-1 (Mus musculus), AAL35774 (protein)
# chain: MNQIQVFISGLILLLPGAVDSYVEVKGVVGHPVTLPCTYSTYRGITTTCWGRGQCPSSACQNTLIWTNGHRVTYQKSSRYNLKGHISEGDVSLTIENSVESDSGLYCCRVEIPGWFNDQKVTFSLQVKPEIPTRPPTRPTTTRPTATGRPTTISTRSTHVPTSIRVSTSTPPTSTHTWTHKPEPTTFCPHETTAEVTGIPSHTPTDWNGTVTSSGDTWSNHTEAIPPGKPQKNPTKGFYVGICIAALLLLLLVSTVAITRYILMKRKSASLSVVAFRVSKIEALQNAAVVHSRAEDNIYIVEDRP
# What was measured:
# Assay in all cases: glycan array binding signal (z-score within array); higher = stronger binding
# Details in all cases: glycan notation: IUPAC condensed, linker removed
# [1] = molecular target: Fuc(a1-2)[GalNAc(a1-3)]Gal(b1-4)GlcNAc
# In short: (§1)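 Glycan array binding is given as a within-array Z-score, which can be read as non-binding when negative. The arrays, 3228 of them, came from the Consortium for Functional Glycomics database and were retained only where the protein sequence was available. Z-scores were averaged across arrays of the same protein sequence at different concentrations or buffers and across linkers.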
# Gal(a1-3)Gal(b1-3)Glc = molecular target: Gal(a1-3)Gal(b1-3)Glc
# In short: as §1
# [2] = molecular target: Gal(a1-3)Gal(b1-4)[Fuc(a1-3)]GlcNAc
# In short: as §1
# Gal(a1-4)Gal(b1-4)Gal = molecular target: Gal(a1-4)Gal(b1-4)Gal
# In short: as §1
# Gal3S(b1-3)GlcNAc = molecular target: Gal3S(b1-3)GlcNAc
# In short: as §1
# Gal6S(b1-4)Glc = molecular target: Gal6S(b1-4)Glc
# In short: as §1
# GlcA(b1-3)Gal = molecular target: GlcA(b1-3)Gal
# In short: as §1
# GlcA(b1-6)Gal = molecular target: GlcA(b1-6)Gal
# In short: as §1
# [3] = molecular target: GlcNAc(b1-3)[GlcNAc(b1-6)]GlcNAc
# In short: as §1
# [4] = molecular target: GlcNAc(b1-4)GlcNAc(b1-4)GlcNAc(b1-4)GlcNAc(b1-4)GlcNAc
# In short: as §1
# [5] = molecular target: Neu5Ac(a2-3)Gal(b1-4)[Fuc(a1-3)]GlcNAc
# In short: as §1
# [6] = molecular target: Neu5Ac(a2-3)Gal(b1-4)[Fuc(a1-3)]GlcNAc(b1-3)Gal
# In short: as §1
# [7] = molecular target: Neu5Ac(a2-3)GalNAc(b1-4)GlcNAc
# In short: as §1
# [8] = molecular target: Neu5Ac(a2-3)[GalNAc(b1-4)]Gal(b1-4)Glc
# In short: as §1
# [9] = molecular target: Neu5Ac(a2-3)[Neu5Ac(a2-6)]GalNAc
# In short: as §1
# [10] = molecular target: Neu5Ac(a2-6)Gal(b1-4)GlcNAc(b1-3)Gal(b1-4)[Fuc(a1-3)]GlcNAc(b1-3)Gal(b1-4)[Fuc(a1-3)]GlcNAc
# In short: as §1
# Neu5Ac(a2-6)GalNAc = molecular target: Neu5Ac(a2-6)GalNAc
# In short: as §1
binder,measurement,setting,value
B1,glycan array binding signal (z-score),[1],-0.268
same,glycan array binding signal (z-score),Gal(a1-3)Gal(b1-3)Glc,-0.335
same,glycan array binding signal (z-score),[2],2.6
same,glycan array binding signal (z-score),Gal(a1-4)Gal(b1-4)Gal,1.46
same,glycan array binding signal (z-score),Gal3S(b1-3)GlcNAc,-0.247
same,glycan array binding signal (z-score),Gal6S(b1-4)Glc,-0.128
same,glycan array binding signal (z-score),GlcA(b1-3)Gal,2.46
same,glycan array binding signal (z-score),GlcA(b1-6)Gal,2.12
same,glycan array binding signal (z-score),[3],-0.61
same,glycan array binding signal (z-score),[4],1.29
same,glycan array binding signal (z-score),[5],-0.451
same,glycan array binding signal (z-score),[6],-0.414
same,glycan array binding signal (z-score),[7],-0.411
same,glycan array binding signal (z-score),[8],-0.433
same,glycan array binding signal (z-score),[9],0.386
same,glycan array binding signal (z-score),[10],-0.125
same,glycan array binding signal (z-score),Neu5Ac(a2-6)GalNAc,-0.529
